# In PubChem BioAssay (NCATS):
# Values joined by “and” are separate entries in the source; they are usually repeats but may differ in a detail not shown here. Identical values can stand only once. Results filed as inconclusive are left out. Where a call stands in place of a potency, no number is given. Active and inactive are the calls of the source. The call rests on the fitted dose curve; in most records, active means well fitted cell-killing curve with a large enough effect; inconclusive means small, poorly fitted or top-dose-only effect; inactive means no such curve, though single readings can be large or run the other way.
# Assay: qHTS of pediatric cancer cell lines to identify multiple opportunities for drug repurposing: Primary screen for Rh30 cells (AID 1347107); further: nearly all actives have a fitted effect of over 75% in size
# Settings: Rh30 rhabdomyosarcoma viability, CellTiter-Glo luminescence, 48 h; series mostly up to 46 µM; activity change, negative = cytotoxic: at the top concentration
# Method in brief: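 Viability after 48 h compound treatment at 37C, 500-1,000 cells/well, read as ATP luminescence with CellTiter-Glo. Primary screens used 11-point (MIPE, 0.78 nM-46 µM) or 8-point (NPC, 0.59 nM-46 µM) final concentrations; follow-up screens used 11-point dilutions.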
# Potency means the concentration at half of the fitted maximal effect.
SMILES,Potency,"activity change, negative = cytotoxic"
COc1ccc(-c2ccc3cc(C(=O)O)ccc3c2)cc1C12CC3CC(CC(C3)C1)C2,inactive,–
CC(C)NCC(O)c1ccc(NS(C)(=O)=O)cc1 (configuration not stated),–,4.47% (inactive)
COC(=O)Nc1nc2ccc(Sc3ccccc3)cc2[nH]1,inactive,–
COc1cc2c(Nc3ccc(Br)cc3F)ncnc2cc1OCC1CCN(C)CC1,–,12.2% (inactive)
CCCCOc1ccc(CC(=O)NO)cc1,–,-4.82% (inactive)
CC(C)(C)C(=O)OCOP(=O)(COCCn1cnc2c(N)ncnc21)OCOC(=O)C(C)(C)C,inactive,–
O=S(=O)(O)CCS,inactive,–
CC(C)(C#N)c1cc(Cn2cncn2)cc(C(C)(C)C#N)c1,inactive,–
COc1cc([C@@H]2c3cc4c(cc3[C@H](O)[C@H]3COC(=O)[C@H]23)OCO4)cc(OC)c1OC,inactive,–
CCOC(=O)c1ccc(C#Cc2ccc3c(c2)C(C)(C)CCS3)nc1,inactive,–
Nc1nc(F)nc2c1ncn2[C@@H]1O[C@H](CO)[C@@H](O)[C@@H]1O,–,-6.41% (inactive)
Nc1nc(N)nc(-c2cc(Cl)ccc2Cl)n1,inactive,–
NC(=O)c1cccnc1,inactive,–
COC(=O)Nc1nc2ccc(S(=O)c3ccccc3)cc2[nH]1 (configuration not stated),inactive,–
CCOC(=O)[C@H](CCc1ccccc1)N[C@H]1CS[C@H](c2cccs2)CN(CC(=O)O)C1=O,–,15.4% (inactive)
CC(C)C[C@H](NC(=O)[C@H](CCc1ccccc1)NC(=O)CN1CCOCC1)C(=O)N[C@@H](Cc1ccccc1)C(=O)N[C@@H](CC(C)C)C(=O)[C@@]1(C)CO1,59.6 nM (active) and 296 nM (active),–
COc1nc(N)nc2c1ncn2[C@@H]1O[C@H](CO)[C@@H](O)[C@@H]1O,inactive,–
